# Screening results as filed in PubChem.
# ADAM17 inh: ADAM17 inhibitors, primary screen, biochemical, QFRET | AID 720648, 2013 | 370,000 tested, 0.83% active | recombinant ADAM17, EDANS/DABCYL FRET peptide cleavage | inhibition, % at 6.95 µM | Disintegrin and metalloproteinase domain-containing protein 17 (Homo sapiens), P78536;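 active = inhibition above the mean of compounds lying between control limits plus 3 SD, set per campaign, cut at about 8.5% in these data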;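 note: 0% = DMSO-only wells as the low control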
# ADAM10 inh: human ADAM10 inhibitors, primary screen, biochemical, QFRET, HTS | recombinant ADAM10, EDANS/DABCYL FRET peptide cleavage, 3 h | inhibition, % at 7 µM | 370,000 tested, 0.62% active | AID 720582, 2013;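 active = inhibition above a per-campaign cutoff equal to the mean of compounds falling between control-based bounds plus 3 SD, cut at about 20% in these data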;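 note: 0% = DMSO wells while the 100% control is not disclosed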
# proKLK7 act: proKLK7 zymogen activators, primary screen, biochemical, fluorescence intensity; purified proKLK7, EDANS-DABCYL substrate fluorescence; 100% is mature enzyme control, 0% vehicle; activation, % at 7 µM; 370,000 tested, 0.9% active; AID 652039, 2013;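 active = activation above the mean of all tested compounds plus 3 SD, computed per campaign excluding outliers beyond control limits, cut at about 13% in these data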
# NRP1-CendR mod: modulators of CendR peptide binding to NRP-1, primary screen, biochemical, fluorescence polarization, uHTS; FAM-RPARPAR peptide binding to NRP-1; inhibition, % at 25 µM; 360,000 tested, 0.85% active;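 active = inhibition or corrected inhibition above about 18%, plus a signal ratio from 0.5 to 1.5, limit read from the data, passing the limit was not always enough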
# Target sequence (O14786 whole entry, looked up): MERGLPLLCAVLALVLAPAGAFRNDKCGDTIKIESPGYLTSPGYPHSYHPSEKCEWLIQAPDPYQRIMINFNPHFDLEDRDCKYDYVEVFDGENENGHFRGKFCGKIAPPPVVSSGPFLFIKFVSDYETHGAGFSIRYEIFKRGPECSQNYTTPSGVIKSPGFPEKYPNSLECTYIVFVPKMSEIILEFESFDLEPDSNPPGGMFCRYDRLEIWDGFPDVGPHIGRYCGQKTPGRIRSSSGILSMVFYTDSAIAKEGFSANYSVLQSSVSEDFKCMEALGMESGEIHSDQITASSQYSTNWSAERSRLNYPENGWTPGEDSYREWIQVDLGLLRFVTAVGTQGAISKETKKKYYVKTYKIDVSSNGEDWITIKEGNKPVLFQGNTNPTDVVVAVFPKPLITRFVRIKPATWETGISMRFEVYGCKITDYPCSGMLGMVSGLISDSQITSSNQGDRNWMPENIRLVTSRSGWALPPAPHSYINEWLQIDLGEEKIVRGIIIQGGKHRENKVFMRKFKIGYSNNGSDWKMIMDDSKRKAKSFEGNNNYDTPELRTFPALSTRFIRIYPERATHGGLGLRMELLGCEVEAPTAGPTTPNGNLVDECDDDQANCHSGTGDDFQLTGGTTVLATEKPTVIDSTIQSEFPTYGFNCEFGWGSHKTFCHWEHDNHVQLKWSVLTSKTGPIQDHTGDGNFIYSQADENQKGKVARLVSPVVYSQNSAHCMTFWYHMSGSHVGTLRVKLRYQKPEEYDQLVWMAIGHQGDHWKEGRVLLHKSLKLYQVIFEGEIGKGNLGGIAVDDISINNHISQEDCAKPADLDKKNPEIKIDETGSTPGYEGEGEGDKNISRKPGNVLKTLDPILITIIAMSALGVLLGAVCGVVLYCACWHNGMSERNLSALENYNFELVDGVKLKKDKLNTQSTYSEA
# sPLA2-III inh: human group III sPLA2 inhibitors, primary screen, biochemical, QFRET, BODIPY PC-A2 liposome substrate; Group 3 secretory phospholipase A2 (Homo sapiens), Q9NZ20; QFRET BODIPY PC-A2 liposome hydrolysis, fluorescence; inhibition, % at 12.2 µM; 370,000 tested, 0.56% active;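 active = inhibition above mean plus 3 SD of compounds lying within the high and low control bounds, cut at about 19% in these data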;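 note: 0% = median of test compound wells and 100% = no enzyme DMSO wells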
# * = called active by the depositor; i = inactive; / = no result given. Rows were chosen to be rich in hits. Some 3.4% of all compounds tested hit in one or more screens of this group.
SMILES,ADAM17 inh,ADAM10 inh,proKLK7 act,NRP1-CendR mod,sPLA2-III inh
O=C1OC(c2ccccc2)(c2ccccc2)c2ccccc21,1.2,9.1,0.2,2.6,1.7
CC(C)CC(=NNC(=O)c1ccncc1)c1cc(Cl)ccc1O,-4.0,-7.0,-2.9,-127.4,21.2*
Cc1ccc(S(=O)(=O)N2C[C@H]3[C@H]4C(=O)N(c5ccccc5)C(=O)[C@H]4CC(=O)[C@H]3[C@@H]2c2ccccc2F)cc1,-4.3,-14.8,1.2,25.0*,-5.1
CN1C[C@@H]2C(c3ccc(Cl)nc3)C3(c4ccccc4)CC2(C3)[C@H]1c1ccccc1 (stereo partly specified),1.0,0.1,0.6,23.3*,8.4
CCOc1ccccc1NC(=O)c1cc(S(=O)(=O)NCc2ccco2)ccc1F,-0.4,2.2,0.6,-4.3,-29.0
Cc1cc2[nH]c(=O)c(=O)[nH]c2cc1S(=O)(=O)NCC(C)c1ccccc1 (stereo unspecified),-84.8,-342.4,10.9,-18.9,-8.2
NC(=O)C1=C[C@H](c2ccc(Br)cc2)C[C@H](OCc2ccc(CO)cc2)O1,0.1,2.8,-0.6,26.4*,-11.0
O=C(NCc1cc(C(F)(F)F)cc(C(F)(F)F)c1)C1CC(c2ccccc2F)=NO1 (stereo unspecified),-1.4,-6.8,0.2,27.7*,3.5
CNc1cccc(-c2cccc(O)c2)n1,-14.3,-58.3,0.3,-0.8,1.9
O=C1c2ccccc2C(=O)c2[nH]cnc21,-0.9,1.8,0.3,18.2*,-3.1
CN1C(=O)[C@@](O)(c2cccn2C)c2cc(Cl)ccc21,-5.3,-9.9,-0.4,/,4.1
O=C(N=c1ccn(-c2nc3ccccc3nc2NS(=O)(=O)c2ccc(Cl)cc2)cc1)c1cccs1,-1.7,13.3,-0.3,-33.9,-3.0
COc1cc(OC)c(C(=O)OCC(=O)Nc2cc(C)on2)cc1OC,-0.5,2.1,0.2,35.9*,1.3
CCCCS(=O)(=O)N1C2=NC(C(=O)OCC)=C(C(=O)OCC)C3N(Cc4ccc(Br)cc4)c4ccccc4[C@]23C[C@H]1C(=O)OC (stereo partly specified),-5.5,-8.7,0.0,/,6.3
Cn1cccc1C(=O)N1CCN(S(=O)(=O)c2ccc([N+](=O)[O-])cc2)CC1,1.3,-1.9,-0.2,/,-4.3
CC(C)C[C@@H]1COc2cc(Br)ccc2S(=O)(=O)N1Cc1cn(Cc2ccc(C(F)(F)F)cc2)nn1,-0.6,2.8,0.7,/,0.6
CC1=CC(C)C2(CO)COC(c3cccnc3)C1C2C (stereo unspecified),0.4,-1.3,0.1,27.3*,0.3
C[C@@H]1COc2cccc(N3CCSCC3)c2S(=O)(=O)N1C,-0.2,2.5,0.4,/,1.8
O=C(N[C@H](Cc1ccccc1)C(=O)N1CCN(Cc2ccccn2)CC1)[C@H]1O[C@@H](n2ccc(=O)[nH]c2=O)[C@H](O)[C@@H]1O,0.5,-6.0,0.9,/,2.7
COc1cccc2cc(C(C)N(CCCN3CCOCC3)C(=S)Nc3cccc(C)c3)oc12 (stereo unspecified),-0.6,-1.1,-0.1,39.0*,2.3
Cc1ccc(C(=O)C2CCN(CC(=O)NCc3cccs3)CC2)cc1,-0.9,-4.2,0.9,/,-5.9
O=C(c1ccco1)c1cn(CC(=O)N2CCCCCC2)c2ccccc12,-0.9,-1.5,0.6,8.6,-1.4
O=S(=O)(NCc1cn(Cc2ccccc2)nn1)c1ccccc1Br,1.4,-0.6,-0.2,/,5.5
CC(C)CN=CC1=C(O)c2ccccc2C1=O,-5.8,-1.4,1.4,23.4*,8.6
CC(=O)c1ccc(S(=O)(=O)N2CCN(CC(=O)Nc3ccccc3C(=O)NC3CC3)CC2)cc1,-4.0,-7.8,-0.1,17.1*,9.3
SMILES,ADAM17 inh,ADAM10 inh,proKLK7 act,NRP1-CendR mod,sPLA2-III inh
COc1ccc(/C=C/C(=O)OCC(=O)Nc2ccc3c(c2)OCO3)cc1,-2.8,-6.6,-0.7,21.4*,-2.2
CCn1nc(C(=O)OCC(=O)NCCN2C(=O)CSC2=O)c2ccccc2c1=O,-5.4,-19.7,0.6,38.2*,0.9
Nn1c(SCC(=O)NCCC2=CCCCC2)nnc1C(F)(F)F,/,/,/,27.6*,/
CC(NC(=O)OCc1ccccc1)C(=O)Oc1cc2oc(=O)cc(-c3ccccc3)c2cc1Cl (stereo unspecified),-90.2,-305.0,23.5*,-8.0,-12.8
CC(=O)OCCCN1CCC2(CCC(c3ccccc3)CC2)C1=O (stereo unspecified),1.5,-1.0,-0.2,/,1.3
Cc1ccccc1-c1nnc2n1N=C(c1ccc(O)c(O)c1)CS2,-2.4,-1.0,-0.4,/,-6.1
CCn1cc(CCC(=O)Nc2ccc(Oc3cccnc3)cc2)c2ccccc21,-1.5,-1.1,1.0,/,-2.4
Cc1ccn2c(NC3CCCCC3)c(-c3ccc(SC4CCCCC4)cc3)nc2c1,-1.6,-8.4,-0.9,-72.4,3.9
CN(C)c1ccc(/C=N/NC(=O)c2nonc2N)cc1[N+](=O)[O-],0.8,-0.7,-0.4,24.7*,9.7
CCC1=C(OC(=O)N(CC)CC)N2C(=O)OC(=NCC(=O)OC)[C@]2(C)[C@H]2C1=CC[C@H]1C(=O)N(CC)C(=O)[C@H]12,-1.4,-4.7,0.5,35.4*,1.6
COc1ccc(/C=N/NC(=O)c2cc(C(C)(C)C)[nH]n2)cc1COc1ccc(F)cc1F,5.9,17.4,-1.3,39.1*,-16.8
C#CCCCN([C@@H](CC(C)C)C(=O)OC)S(=O)(=O)c1ccccc1Br,8.6*,13.7,-0.4,/,0.6
COc1cc(OC)c2c(O)c3c(=O)cc(C)oc3c(-c3c(OC)cc4cc5c(c(O)c4c3O)C(=O)CC(C)(O)O5)c2c1 (stereo unspecified),5.5,15.9,-3.5,/,14.3
CCOC(=O)c1cc2c(=O)n3cccc(C)c3nc2n(CCCOC)c1=NC(=O)c1cccnc1,i,i,9.2,9.8,3.8
CC(C)c1[nH]nc2c1C(c1cccc(C(F)(F)F)c1)N(Cc1ccccc1)C2=O (stereo unspecified),3.2,5.6,0.6,/,10.4
COc1ccc(C(=O)c2ccc3oc(-c4ccc(OC)cc4)c(-c4ccc(O)cc4)c3c2)cc1,8.6*,5.5,-0.3,7.3,-4.2
CC(OC(=O)C1=COCCO1)C(=O)Nc1cc(S(=O)(=O)N2CCCCC2)ccc1Cl (stereo unspecified),1.1,-3.9,0.6,22.7*,-5.5
